Compounds with a hit are over-represented: about 9.7% of the library has one in this group of screens.
Abs 340nm = compounds absorbing at 340 nm; compound absorbance at 340 nm, fold over control; fold change at 10 µM; 65,000 tested, under 10 active; AID 708;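 active means at 10 µM dose, initial 340 nm absorbance at least 2 fold that of control wells; inactive means change under 2 fold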;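 further: initial absorbance extrapolated from kinetic A340 decline of NADH oxidation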
M1 antagonist = antagonists of rat M1 muscarinic receptor; P08482; CHO-M1 cells, Fluo-4 calcium, ACh EC80 antagonist mode; stronger effect = lower value; B-score at 10 µM; actives 3.4% (n = 64,000);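 active means calcium fluorescence response, raw or row-and-column corrected B-score, differing from the plate sample mean either way at a set confidence level, mostly lower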
Target sequence (P08482 whole entry, looked up): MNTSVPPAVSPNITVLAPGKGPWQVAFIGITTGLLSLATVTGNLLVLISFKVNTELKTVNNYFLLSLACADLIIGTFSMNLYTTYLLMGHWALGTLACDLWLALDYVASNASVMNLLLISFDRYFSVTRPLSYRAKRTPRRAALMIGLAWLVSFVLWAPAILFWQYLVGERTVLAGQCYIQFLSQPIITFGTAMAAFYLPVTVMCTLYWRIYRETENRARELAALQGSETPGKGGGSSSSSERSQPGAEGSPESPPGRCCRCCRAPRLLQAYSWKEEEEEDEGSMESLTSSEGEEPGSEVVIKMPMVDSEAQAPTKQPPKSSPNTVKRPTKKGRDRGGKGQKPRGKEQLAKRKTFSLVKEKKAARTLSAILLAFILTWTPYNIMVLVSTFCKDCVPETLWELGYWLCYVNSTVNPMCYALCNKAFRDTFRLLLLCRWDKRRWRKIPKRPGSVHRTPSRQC
Fluor 339 460 = intrinsic fluorescence of library compounds, ex339/em460 – biochemical, MLSMR library, data from DPM-DC assay, artefact control, profiling panel | compound autofluorescence, ex339/em460 nm, NADH buffer; stronger effect = higher value; 1 = no-compound wells, NADH background | fluorescence fold increase at 10 µM | actives 5.5% (n = 65,000);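 active means at 10 µM, mean starting fluorescence two-fold or more over control wells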;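 further: signal is the first read of a kinetic run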
M1 ag = agonists of M1 muscarinic receptor; CHO-M1 cells, Fluo-4 calcium fluorescence, agonist mode; stronger effect = higher value; B-score at 10 µM; actives 3% (n = 64,000);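 active means fluorescence rise, raw or as B-score row- and column-corrected plate score, outside the 99.7% band of its plate's samples, either direction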
BAP1 inh = human BAP1 deubiquitinase inhibition. calls only at 20 µM. recombinant BAP1, Ub-AMC hydrolysis fluorescence kinetic; stronger effect = lower value. actives 0.48% (n = 72,000). Q92560;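 active means activity remaining at or below 50% of control, provided the compound also passes the data quality filters; inactive means the rest, including low values that fail the filters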;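 further: 100% = DMSO wells rate and 0% = substrate alone blank rate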
WNV protease inh = WNV NS2B-NS3 proteinase inhibition; P06935; WNV NS2B-NS3 protease, fluorogenic substrate Ex360/Em465; stronger effect = lower value; z-score (concentration not given with the values); actives 0.18% (n = 65,000); AID 577; in the data active means z-score below about -3
M1 ag confirm = confirmation of rat M1 muscarinic receptor agonists. shares compounds with M1 ag. CHO-M1 cells, Fluo-4 calcium fluorescence, agonist mode; actives lie on both sides. fluorescence change (max-min) at 10 µM. actives 19% (n = 1,700). AID 1488;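 active means fluorescence change differs from the solvent-only DMSO control mean at a set confidence level in both duplicate runs; inconclusive means differs from solvent-only control mean in just one of two runs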;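 further: an EC20 dose of acetylcholine follows compound addition during the same imaging run; raw fluorescence intensity difference in instrument units with no normalization to controls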
M4 ag counter = rat M4 muscarinic agonism, M1 counter-screen; shares compounds with M1 ag; CHO M4/Gqi5 cells, Fluo-4 calcium fluorescence, agonist mode; actives lie on both sides; fluorescence change (max-min) at 10 µM; actives 9% (n = 1,700); AID 1741;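 active means fluorescence change differing from the plate's solvent-only control wells at 99.7% confidence in both duplicates, whether higher or lower; inconclusive means differs from solvent controls in only one of two duplicates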
Active calls of the source: *; i = inactive; ? = inconclusive; · = no result shown.

SMILES	Abs 340nm	M1 antagonist	Fluor 339 460	M1 ag	BAP1 inh	WNV protease inh	M1 ag confirm	M4 ag counter
Nc1c(C(=O)NCc2ccc3c(c2)OCO3)c2nc3ccccc3nc2n1CCCN1CCOCC1	1.1	0.036	3.9*	-2.6*	i	-0.22	-8.6	-48
COC(=O)c1ccc(CC(=O)c2ccc(O)cc2O)o1	1.2	0.13	1.1	20*	i	0.54	37	11
O=C1c2cccc3cccc(c23)N1Cc1c(O)ccc2ccccc12	·	·	·	·	i	·	·	·
CCC(=O)Nc1ccc(C)cc1C	·	·	·	·	i	·	·	·
CCOC(=O)c1c(C)oc2c1c(C=NCC1CCCO1)c(O)c1ccccc12 (stereo not given)	1.1	0.3	1.1	2.9*	i	0.54	-16	6.4
COc1ccccc1C(=O)Nc1cccc(-c2cn3ccsc3n2)c1	1.1	0.25	1.1	4.7*	i	-1.6	?	-40
Cc1nn(C)c(C)c1CN(C)C(=O)c1cnn2c1NC(c1ccccc1)CC2C(F)(F)F (stereo not given)	0.99	-0.62	1.1	-3.3*	i	0.07	-26*	?
COc1ccc(C2C(C(=O)Nc3ccccc3)=C(C)Nc3nc(CCCO)nn32)cc1 (stereo not given)	1	-0.035	1.1	0.15	i	-1.4	·	·
Cc1ccc(CNc2ccc3c(c2)ncn3C)cc1	1.1	·	1.8	·	i	-0.07	·	·
CCC(Sc1nnc(-c2ccc(C)c(Cl)c2)n1CC)C(=O)Nc1nccs1 (stereo not given)	1	-0.099	1.1	5.2*	i	-0.31	-13	-55
CCCc1ccc(-c2ccc(C(=O)Nc3ccc(C)cc3C)cc2)nc1	·	·	·	·	i	·	·	·
COc1ccc(C2NC(=O)NC(C)=C2C(=O)OCCOc2ccccc2)c(OC)c1 (stereo not given)	·	·	·	·	i	·	·	·
CCCCS(=O)(=O)Nc1ccc(Cc2ccncc2)cc1	1	0.047	1.1	3.2*	i	-0.43	?	-39
O=C(Nc1nc2ccc(Cl)cc2s1)c1cccc([N+](=O)[O-])c1	·	·	·	·	i	·	·	·
COc1ccc(Nc2ncccc2C(=O)Nc2ccccc2)cc1	1	0.19	1	-0.036	i	-1	·	·
Cc1cc(NC(=O)CCN2C(=O)C3C4C=CC(C4)C3C2=O)c2ccccc2n1 (stereo not given)	1	-0.28	1.1	3.3*	i	-1	-7.2	-22
COc1ccc(CN2C(=O)c3cccnc3C2Nc2cc(Cl)ccc2OC)cc1 (stereo not given)	1	1.1	1	4.8*	i	-1	-4.8	-30
Cc1noc(C)c1COC(=O)c1cccc(S(=O)(=O)N2CCCCCC2)c1	0.96	-2.2	1.1	3.1*	i	-1.3	-17	-39
O=S(=O)(Nc1cccnc1)c1ccc(C2CCCCC2)cc1	1	-3.1*	1.1	7.1*	i	-0.03	12	-15
CC1(c2ccccc2)CC(C)(C)N(C(=O)CSC#N)c2ccccc21 (stereo not given)	·	·	·	·	i	·	·	·
O=C(c1ccncc1)c1ccc(N2CCN(C3CC(=O)N(Cc4ccccc4)C3=O)CC2)cc1 (stereo not given)	1.3	-2.3*	1.1	20*	i	1	-25*	-49
COc1cc(NC(=O)c2ccccc2)c(OC)cc1NC(=O)CN1CCN(c2ccccn2)CC1	1.1	-0.075	1.1	5.9*	i	-0.5	-8.2	-36
COCCNC(=O)c1ccccc1NC(=O)c1ccc(OC)c(OC)c1	1	0.68	1.1	31*	i	0.49	-31*	-94*
Cc1ccnc(N2C(=O)c3ccc(Oc4ccc5c(c4)C(=O)N(c4cc(C)ccn4)C5=O)cc3C2=O)c1	·	·	·	·	i	·	·	·
COc1ccc(NC(=O)c2ccccc2NC(=O)c2ccco2)c(OC)c1	1.1	-0.42	1.1	7.7*	i	-0.29	?	-49
SMILES	Abs 340nm	M1 antagonist	Fluor 339 460	M1 ag	BAP1 inh	WNV protease inh	M1 ag confirm	M4 ag counter
COc1ccc2[nH]c(=O)c(CN(CC3CCCO3)C(=O)Nc3ccccc3OC)cc2c1 (stereo not given)	1.1	0.062	2.5*	6.4*	·	0.22	3.2	-4.9
Cn1c(Sc2nc3ccccc3n2C)nc2ccccc21	1	-0.0065	0.95	0.11	i	1.1	·	·
CCC1CCCCN1C(=O)CSc1nnc(-c2ccc(Cl)cc2)o1 (stereo not given)	1	-1.1	1.1	-1.7	i	0.006	·	·
COc1cccc(C2=CC(c3ccc(C)cc3)n3ncnc3N2)c1 (stereo not given)	1.1	-1.1	1.7	8*	i	0.74	165*	?
Cc1ccc(C(=O)N2CCN(S(C)(=O)=O)C2)cc1	1	1.1	1.1	4*	i	0.56	?	-60
COc1ccc(CN(CCC2(c3ccccc3)CCOC(C)(C)C2)C(C)=O)cc1OC (stereo not given)	·	·	·	·	i	·	·	·
CCOC(=O)c1c(C)oc2c1c(C=NCc1ccccn1)c(O)c1ccccc12	0.99	-0.95	1.1	7.1*	i	-0.00046	28	-18
CCC1CCCCN1C(=O)CSc1nnc(-c2cccc(Cl)c2)o1 (stereo not given)	1	0.23	1.1	2.5*	i	-1.1	-12	-23
CCOc1ccc(C2=CS/C(=C(\C#N)c3nnc4n3CCCCC4)N2CC)cc1	1.2	-0.056	1	3.8*	·	·	-18	-38
COc1ccccc1NC(=O)c1cc(Cl)ccc1NC(=O)c1ccco1	1.1	0.32	1	0.89	i	-3	·	·
CC1CN(C(=O)c2cnn3c(C(F)F)cc(-c4ccccc4)nc23)CC(C)O1 (stereo not given)	1.1	0.76	1.8	0.39	i	0.8	·	·
CC(=O)N1c2ccccc2NC2=C(C(=O)CC(c3ccccc3)C2)C1c1ccc2c(c1)OCO2 (stereo not given)	·	·	·	·	i	·	·	·
O=C(Nc1ccccc1)c1ccccc1OCC(O)CN1C(=O)c2ccccc2S1(=O)=O (stereo not given)	0.96	-1.9	1.1	6.1*	i	-0.89	-20	?
COC(=O)C(NC(=O)C(c1ccccc1)c1ccccc1)C12CC3CC(CC(C3)C1)C2 (stereo not given)	·	·	·	·	i	·	·	·
CCOC(=O)CNC(=O)CSc1ncnc2c1cnn2-c1ccc(C)cc1	1	0.00036	1.1	-2.2*	i	0.33	5.3	-19
CC(=O)Oc1cccc(C(=O)Nc2nccs2)c1	·	·	·	·	i	·	·	·

Assay outcomes from PubChem.
